Some test systems named below: NCI-H23 lung; NCI-H226 lung; NCI-H322M lung; HOP-62 NSCLC; NCI-H460 lung; HOP-92 NSCLC; NCI-H522 lung; A549/ATCC NSCLC; 786-0 renal; DU-145 prostate; K-562 leukemia; MDA-MB-231 breast; RXF 393 renal; SF-268 CNS; SF-295 CNS; SF-539 CNS; UACC-257 melanoma; M14 melanoma; MALME-3M melanoma.
Holding throughout (test): NCI-60 one-dose screen, 48 h (100 = growth as untreated, 0 = no growth, -100 = all killed)
What all share (conditions): 10 µM unless noted

SMILES strings stand for the structures. About 83,000 compounds went through this panel and 20% of them were active in at least one assay; those are over-represented in the sample as a whole.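 Negative percent growth values reflect cell death: -40 means 40% of the cells present at the start died, and -100 means all died.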 A number with no mark means an inactive call. Activity calls are given as the source filed them. How the source made its calls: active means growth percent below 10; inactive means the rest.

The record followed here is PubChem BioAssay (NCI).

`COc1ccc(CN2C(=O)/C(=C\c3cc(OC)c(OC)c(OC)c3)c3ccccc32)cc1`: the growth was -8.08% (active) with NCI-H23 lung; 11.8% in the assay on NCI-H226 lung; 19.6% with NCI-H322M lung; -33% (active) with HOP-62 NSCLC; -53% (active) with NCI-H460 lung; 0.884% (active) in the assay with HOP-92 NSCLC. The growth was -54.1% (active) with NCI-H522 lung; 9.31% (active) in the assay with A549/ATCC NSCLC; 1.15% (active) with 786-0 renal; 9.87% (active) in the assay on DU-145 prostate; 5.28% (active) in the assay with K-562 leukemia; 5.55% (active) in the assay with MDA-MB-231 breast. In addition, the growth was -69.6% (active) in the assay with RXF 393 renal; 10.4% with SF-268 CNS; -46% (active) in the assay on SF-295 CNS; -84.9% (active) in the assay on SF-539 CNS; -9.5% (active) with UACC-257 melanoma; -32% (active) in the assay on M14 melanoma.
Consider `C(=C\c1nc2ccccc2[nH]1)/c1nc2ccccc2[nH]1`, for which the growth in the assay with NCI-H23 lung is 96.5%; in the assay on NCI-H226 lung, 92.6%; with NCI-H322M lung, 98.6%; in the assay on HOP-62 NSCLC, 110%; in the assay with NCI-H460 lung it was 103%; in the assay with HOP-92 NSCLC, 95%. Further, the growth with NCI-H522 lung is 98%; in the assay with A549/ATCC NSCLC, 99.1%; in the assay on 786-0 renal, 113%; with DU-145 prostate, 107%; with K-562 leukemia it was 90%; with MDA-MB-231 breast it was 90.4%. In addition, the growth is 122% in the assay with RXF 393 renal; 110% with SF-268 CNS; 100% in the assay on SF-295 CNS; 104% with SF-539 CNS; 86.6% with UACC-257 melanoma; 100% with M14 melanoma.
Consider `CCOc1cccnc1/C=N/NC(N)=S`, for which the growth with NCI-H23 lung is 73.8%; in the assay on NCI-H226 lung, 53.9%; with NCI-H322M lung it was 6.61% (active); with HOP-62 NSCLC, 64.9%; in the assay on NCI-H460 lung it was 19.9%; with HOP-92 NSCLC it was 46.5%. The growth is 79.1% in the assay with NCI-H522 lung; 48% in the assay with A549/ATCC NSCLC; 51.6% in the assay with 786-0 renal; 34.4% in the assay with DU-145 prostate; 31.4% with K-562 leukemia; 49.6% in the assay with MDA-MB-231 breast. For the same compound, the growth with RXF 393 renal is 61.4%; in the assay on SF-268 CNS, 32.9%; in the assay on SF-295 CNS it was 5.53% (active); in the assay with SF-539 CNS it was 47.7%; with UACC-257 melanoma, 95.7%; in the assay with M14 melanoma it was 42.4%.
On to `Cc1cc(=O)c2cc3nc(-c4cccnc4)oc3c(Br)c2o1`, for which the growth in the assay with NCI-H23 lung was 90%; in the assay on NCI-H226 lung it was 116%; in the assay on NCI-H322M lung, 109%; with HOP-62 NSCLC, 101%; in the assay on NCI-H460 lung it was 104%; with HOP-92 NSCLC, 92%. The growth with NCI-H522 lung was 62.9%; in the assay on A549/ATCC NSCLC, 97.2%; in the assay with 786-0 renal, 96.8%; in the assay with DU-145 prostate it was 119%; in the assay with K-562 leukemia, 84%; with MALME-3M melanoma, 98.7%. Also, the growth in the assay on MDA-MB-231 breast was 111%; with SF-268 CNS, 107%; in the assay with SF-295 CNS it was 120%; with SF-539 CNS it was 106%; in the assay on UACC-257 melanoma, 106%; in the assay on M14 melanoma, 98.8%.
Turning to `NC(=S)N/N=C/C(=O)O`, the growth in the assay on NCI-H23 lung is 99.3%; with NCI-H226 lung it was 96.2%; in the assay with NCI-H322M lung it was 77.5%; with HOP-62 NSCLC, 85.9%; with NCI-H460 lung, 99.6%; with HOP-92 NSCLC it was 81.8%. The growth with NCI-H522 lung is 96.8%; in the assay with A549/ATCC NSCLC, 92.2%; in the assay with 786-0 renal it was 104%; with DU-145 prostate it was 106%; with K-562 leukemia it was 32.7%; in the assay on MDA-MB-231 breast it was 97.1%. Besides, the growth in the assay on RXF 393 renal was 107%; in the assay on SF-268 CNS it was 92.4%; in the assay on SF-295 CNS, 71.9%; in the assay on SF-539 CNS, 104%; in the assay with UACC-257 melanoma it was 86.1%; in the assay on M14 melanoma, 93.9%.
`C=C(C)[C@@H]1CC[C@@]2(C(=O)O)CC[C@]3(C)C(CCC4[C@@]5(C)CCC(OS(=O)(=O)c6ccccc6)C(C)(C)C5CC[C@]43C)C12` (some centres undefined): the growth in the assay with NCI-H23 lung is 37.2%; with NCI-H226 lung it was 69.2%; in the assay on NCI-H322M lung, 73.6%; in the assay on HOP-62 NSCLC, 57.4%; with NCI-H460 lung, 42.3%; in the assay with HOP-92 NSCLC it was 51%. The growth is 32.5% in the assay with NCI-H522 lung; 17.8% in the assay on A549/ATCC NSCLC; 56.5% with 786-0 renal; 55.4% in the assay on DU-145 prostate; 46.5% in the assay on K-562 leukemia; 67.4% in the assay with MDA-MB-231 breast. Moreover, the growth was 73.8% in the assay on RXF 393 renal; 70.6% in the assay with SF-268 CNS; -32.7% (active) in the assay with SF-295 CNS; 52.4% in the assay on SF-539 CNS; 32% in the assay on UACC-257 melanoma; 60.8% in the assay with M14 melanoma.
Regarding `O=C(CCCCCCCn1cc(-c2cccnc2)nn1)Nc1ccccc1-c1ccccc1`, the growth with NCI-H23 lung was 63.6%; in the assay with NCI-H226 lung, 55.4%; in the assay on NCI-H322M lung it was 65.3%; with HOP-62 NSCLC it was 61.1%; with NCI-H460 lung, 29.3%; in the assay on HOP-92 NSCLC, 96.5%. Besides, the growth in the assay on NCI-H522 lung is 27.5%; in the assay on A549/ATCC NSCLC, 36.9%; in the assay on 786-0 renal, 53.4%; in the assay with DU-145 prostate, 37.2%; in the assay with K-562 leukemia, 23.7%; in the assay on MDA-MB-231 breast, 59.6%. In addition, the growth is 80.4% with RXF 393 renal; 63.8% with SF-268 CNS; -15.9% (active) in the assay with SF-295 CNS; -7.88% (active) in the assay on SF-539 CNS; 65.6% in the assay on UACC-257 melanoma; 17.3% in the assay on M14 melanoma.
`O=C1CSC(c2ccccc2)N1c1ccccc1` (centres undefined): the growth in the assay on NCI-H23 lung was 99.7%; with NCI-H226 lung, 96.2%; in the assay with NCI-H322M lung, 90.4%; in the assay on HOP-62 NSCLC it was 116%; in the assay with NCI-H460 lung, 103%; in the assay with HOP-92 NSCLC it was 82.4%. In addition, the growth in the assay on NCI-H522 lung was 104%; in the assay with A549/ATCC NSCLC it was 103%; with 786-0 renal, 105%; in the assay on DU-145 prostate it was 107%; with K-562 leukemia it was 107%; in the assay with MDA-MB-231 breast, 103%. Besides, the growth with RXF 393 renal was 95.8%; in the assay on SF-268 CNS it was 105%; with SF-295 CNS, 96.6%; in the assay on SF-539 CNS it was 108%; in the assay on UACC-257 melanoma, 101%; with M14 melanoma, 99.5%.
